Measurements from PubChem BioAssay AID2410 (Southern Research Specialized Biocontainment Screening …, 2010).
The whole screen tested about 2,500 compounds, of which about 2,100 (84%) were called active.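 Rule for the calls: active = toxic compounds, whose cell viability fell below 70% of untreated control cells; inactive = the rest.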 So high a share suggests a set chosen from earlier hits. Only a sample is shown. Entries with a potency or affinity are not part of this list.

Assay: viability of uninfected HEp-2 cells – cell-based, HTS, cytotoxicity control for RSV inhibitor project, dose response (AID 2410);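 note: cells exposed to compound for six days before readout; 100% = median signal of untreated cell control wells on each plate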
Conditions: HEp-2 viability, luminescence, cytotoxicity counter-screen; series mostly up to 50 µM; viability: at the top concentration

| SMILES | viability |
| --- | --- |
| CCOc1cc(/C=N/O)cc(Br)c1OCc1ccc(Cl)cc1 | 95.8% (inactive) |
| COc1ccc(OC)c(-n2c(SCC(=O)NCc3ccco3)nnc2-c2c[nH]c3ccccc23)c1 | 70.7% (inactive) |
| O=c1[nH]c(/C=C2\C=Nc3ccccc32)c(O)n1Cc1ccccc1F | 90.2% (inactive) |
| COc1ccc(-c2nc[nH]c2[N+](=O)[O-])cc1 | 94.2% (inactive) |
| C=CCN1C(=O)N(/C=C/C)c2cccc3cccc1c23 | 96.3% (inactive) |
| CCOC(=O)C1=C(C)N=c2s/c(=C/c3ccc(OCC(=O)O)c(OC)c3)c(=O)n2C1c1ccc(Cl)cc1 (stereo unspecified) | 76.8% (inactive) |
| CCCC(c1nnnn1CC(=O)OCC)N(Cc1cc2c(C)cc(C)cc2[nH]c1=O)C1CCCC1 (stereo unspecified) | 119% (inactive) |
| COc1ccc(NC2c3ncccc3C(=O)N2Cc2cccs2)cc1 (stereo unspecified) | 83.8% (inactive) |
| CC(=O)Nc1ccc2c(CSc3nnc(N)s3)cc(=O)oc2c1 | 120% (inactive) |
| C=CCSc1nnc2nc3c(nn12)c1cc(C)ccc1n3CC=C | 76.7% (inactive) |
| c1csc(-c2nn3c(Cn4cnc5ccccc54)nnc3s2)c1 | 85.1% (inactive) |
| O=C1c2ccccc2C(=O)N1CCCCN(C(=O)c1ccco1)c1ccc(Cl)cc1 | 72.2% (inactive) |
| NC(=O)N\N=C/C=C/C=C/c1ccc(F)cc1 | 72.2% (inactive) |
| CNC(=S)N/N=C(\C)c1cccc(C(F)(F)F)c1 | 94.9% (inactive) |
| Nc1ccc(C(=O)N/N=C2\CCCc3c2[nH]c2ccccc32)cc1 | 101% (inactive) |
| CCC(=O)N(CC(=O)Nc1sc(C)c(C)c1C(N)=O)C1CCCC1 | 88.8% (inactive) |
| COc1ccccc1CN1C[C@@H]2C[C@@H](c3ccc(C)c(C)c3)N3CCC[C@@]23C1=O | 70.3% (inactive) |
| Cc1ccc(C(=O)N/C(=C\c2ccc(C(C)C)cc2)C(=O)NCCCN2CCOCC2)cc1 | 81.3% (inactive) |
| Cc1ccc(-c2nc3cc(N)ccc3o2)c(C)c1 | 95.1% (inactive) |
| Cc1cc2nc(-c3ccc(NC(=O)C(C)C)cc3)oc2cc1C | 81.2% (inactive) |
| CCCC(=O)Nc1ccc(-c2nc3cc(C)c(C)cc3o2)cc1 | 75.3% (inactive) |
| O=C(c1ccc(F)cc1Cl)N(c1ccccn1)C1CCCCC1 | 71.9% (inactive) |

| SMILES | viability |
| --- | --- |
| c1csc(-c2nn3c(Cn4nnc5ccccc54)nnc3s2)c1 | 102% (inactive) |
| Cn1c(NCc2cc(Br)ccc2O)nc2ccccc21 | 91.3% (inactive) |
| COc1cc(C)c2occ(/C(C)=N\O)c2c1 | 98.9% (inactive) |
| COc1cc(/C=C(\C#N)c2nc3ccccc3s2)ccc1OCC(=O)Nc1ccccc1 | 101% (inactive) |
| O=C(Oc1ccc(-c2cnc3ccccc3n2)cc1)c1ccco1 | 95.7% (inactive) |
| OCCC1CN(Cc2cccn2-c2nccs2)CCN1CCc1ccccc1 (stereo unspecified) | 76.8% (inactive) |
| CS(=O)(=O)c1ccc(Cl)c(NC(=O)c2ccc3ccccc3c2)c1 | 110% (inactive) |
| O=C(Nc1ccccn1)C1COc2ccccc2O1 (stereo unspecified) | 86% (inactive) |
| CCOC(=O)c1c(NC(=O)C2COc3ccccc3O2)sc2c1CC(C)(C)NC2(C)C (stereo unspecified) | 84.5% (inactive) |
| O=C(CCn1c(=O)c2ccccc2n(Cc2cc(=O)n3ccccc3n2)c1=O)NCc1ccco1 | 96.9% (inactive) |
| NC(=O)COc1ccc2c3c(c(=O)oc2c1)CCCCC3 | 79.8% (inactive) |
| CCOC(=O)c1c(C)oc2c1cc(O)c1ccccc12 | 74.8% (inactive) |
| Cn1c2ccccc2c2cc([N+](=O)[O-])ccc21 | 85.2% (inactive) |
| CC(=O)Cc1nsc(NC(=O)c2oc(-c3ccccc3Cl)cc2C)n1 | 73.8% (inactive) |
| Cc1ccc(NC(=O)c2ccc(NS(=O)(=O)c3cccc4cccnc34)cc2)cc1 | 72.4% (inactive) |
| Cn1c(=O)c2c3c(sc2n2cnnc12)CCC3 | 93.9% (inactive) |
| Cc1ccc(S(=O)(=O)N2CCC(C(=O)OCC(=O)N3CCCC3=O)CC2)cc1C | 106% (inactive) |
| O=C(N=Nc1c(O)[nH]c2ccc([N+](=O)[O-])cc12)c1ccccc1[N+](=O)[O-] | 74.4% (inactive) |
| O=C(CNC(=O)c1ccco1)N=Nc1c(O)[nH]c2ccc([N+](=O)[O-])cc12 | 74.5% (inactive) |
| COc1ccc(Cl)cc1NC(=O)C1(c2cccs2)CCOCC1 | 87.3% (inactive) |
| Cc1ccc(NC(=O)CN(C)S(=O)(=O)c2cccc3cccnc23)c(C)c1 | 87.6% (inactive) |
| COc1ccccc1CNC(=O)C1CCCN1S(=O)(=O)c1cccc2cccnc12 (stereo unspecified) | 85.4% (inactive) |

| SMILES | viability |
| --- | --- |
| Cc1ccc(-c2csc3nc(C)n(N)c(=O)c23)o1 | 80% (inactive) |
| C=C(C)C(=O)Nc1cccc(C2=NOC3(C2)C[C@@H](C(N)=O)N(C(=O)c2ccc(OC)cc2)C3)c1 (stereo partly specified) | 75.9% (inactive) |
| CCOC(=O)c1ccc2[nH]c3c(c2c1)CN(C)CC3 | 105% (inactive) |
| C/C(N)=C(/C#N)C(=O)COC(=O)c1cc2c(s1)CCCC2 | 113% (inactive) |
| CNS(=O)(=O)c1ccc(OC)c(-c2nnc3c4ccccc4c(C)nn23)c1 | 107% (inactive) |
| COc1ccc(C(C(=O)NC2CCCC2)N(C(=O)c2snc(C(N)=O)c2N)c2cc(C)ccc2OC)cc1OC (stereo unspecified) | 88.9% (inactive) |
| C=C(C)Cn1c(N2CC(C)CC(C)C2)nc2c1c(=O)[nH]c(=O)n2C (stereo unspecified) | 99.3% (inactive) |
| Brc1cccc(-c2nc(-c3ccncc3)no2)c1 | 82.8% (inactive) |
| CC(C)(C)c1cc(NC(=O)c2cc(F)c(F)c(F)c2F)no1 | 76.3% (inactive) |
| Cc1ccc(N2C=Nc3ccc(C)c4nc(C)cc2c34)cc1 | 73.6% (inactive) |
| CC1(C)CC(=O)C2=C(C1)OC(N)=C(C#N)C2C#Cc1ccccc1 (stereo unspecified) | 102% (inactive) |
| O=C(O)c1cc(-c2ccc(/C=C3\NC(=O)N(c4ccc(Cl)cc4)C3=O)o2)ccc1Cl | 87% (inactive) |
| CC(=O)Oc1cc(OC(C)=O)c2c(C)cc(=O)oc2c1 | 82.4% (inactive) |
| COc1cc(/C=N/O)cc(Br)c1OCc1cccc(Cl)c1 | 96.1% (inactive) |
| Cc1ccc(-n2c(=O)c3sccc3n(Cc3cc(=O)n4ccccc4n3)c2=O)cc1 | 94.5% (inactive) |
| COc1ccc(-n2c(SCC(=O)/C(C#N)=C(\C)N)nc3ccccc3c2=O)cc1OC | 99% (inactive) |
| Nc1ccc(Sc2cc(Cl)nc(N)n2)cc1 | 104% (inactive) |
| CCC(=O)Nc1ccc(C(=O)OCC(=O)c2ccc(C)c([N+](=O)[O-])c2)cc1 | 76.5% (inactive) |
| Cc1ccc(OCC(=O)Nc2c[nH]c(=O)[nH]c2=O)cc1C | 87.6% (inactive) |
| COc1ccc(C(=O)N2CC(c3ccc(Cl)cc3)CC2=O)cc1 (stereo unspecified) | 80.7% (inactive) |
| CCn1c2ccccc2c2cc(NC(=O)C(=O)NCC3CCCO3)ccc21 (stereo unspecified) | 77.6% (inactive) |
| CSc1nc(C)c(C(=O)Nc2ccccc2)c(-c2ccco2)c1C#N | 88.8% (inactive) |

| SMILES | viability |
| --- | --- |
| Cc1ccc(C(=O)OCC(=O)c2c[nH]c3ccccc23)cc1NC(=O)c1ccco1 | 84% (inactive) |
| Cn1c(=NC(=O)c2ccco2)sc2ccccc21 | 101% (inactive) |
| CC[C@@]12C(=O)N(c3ccc(OC)cc3)C(=O)N1[C@H](c1ccc(Cl)cc1)[C@@H]1C(=O)N(C3CCCCC3)C(=O)[C@@H]12 | 83.2% (inactive) |
| CCOC(=O)c1sc2nc(C)[nH]c(=O)c2c1C | 74.5% (inactive) |
| CCOC(=O)c1sc2nc(COC(=O)c3c(F)cccc3F)[nH]c(=O)c2c1C | 81.5% (inactive) |
| Cc1nn(Cc2ccc(F)cc2)c(C)c1NC(=O)c1cnn2c1NC(c1ccccc1)CC2C(F)(F)F (stereo unspecified) | 89.7% (inactive) |
| CCN(c1cc(C)cc(C)c1)S(=O)(=O)c1nnc(NC(=O)C(C)C)s1 | 71.8% (inactive) |
| Cc1ccc(S(=O)(=O)N2CCN(C)CC2)cc1-c1nnc2c3ccccc3c(C)nn12 | 90.2% (inactive) |
| O=C(c1ccc(Br)o1)N1CCN(c2ccc3nnc(-c4ccccc4)n3n2)CC1 | 79.8% (inactive) |
| COc1ccc(C(=O)O/N=C2\C(=O)N(C)c3ccccc32)cc1 | 95.8% (inactive) |
| N#Cc1cc(Cl)c(N2CCOCC2)cc1C#N | 79.7% (inactive) |
| O=C(O)CSc1cn(Cc2ccccc2)c2ccccc12 | 94% (inactive) |
| CC1CCN(C(=O)Cn2c(=O)n(-c3ccc(F)cc3)c(=O)c3sccc32)CC1 | 115% (inactive) |
| O=C(Nc1cc(Cl)cc(Cl)c1)c1ccc(Cn2c(=O)[nH]c3ccsc3c2=O)cc1 | 102% (inactive) |
| COc1ccc(S(=O)(=O)NC(C)(C)C)cc1-c1nnc2c3ccccc3c(C)nn12 | 119% (inactive) |
| O=C1c2cccnc2C(Nc2ccc(Cl)cc2)N1Cc1cccs1 (stereo unspecified) | 103% (inactive) |
| O=C(Nc1ccc2c(c1)CCC2)c1ccc(F)cc1 | 89.2% (inactive) |
| Cn1ncc(Cl)c1C(=O)Nc1ccc(Cl)cn1 | 80% (inactive) |
| COc1ccccc1C(=O)NCCNc1nc2cc(C)cc(C)c2cc1C#N | 83.7% (inactive) |
| CN(C)c1ccc(C2CC(c3cccc(NS(C)(=O)=O)c3)=NN2C(=O)c2ccccc2)cc1 (stereo unspecified) | 75.5% (inactive) |
| CCc1cccc2c(C(=O)COC(=O)c3ccccc3)c[nH]c12 | 95.7% (inactive) |
| CCc1nn(CCCC(=O)NCc2ccccc2Br)c(=O)c2cc3occc3n12 | 94.9% (inactive) |

| SMILES | viability |
| --- | --- |
| Cc1ccc(CNc2ccc([N+](=O)[O-])cc2C(N)=O)cc1 | 71.8% (inactive) |
| CC(C)Cc1nc2n[nH]c(N)c2c2c1CCC2 | 81.1% (inactive) |
| COc1ccc(CN2C(=O)c3cccnc3C2Nc2cc(Cl)c(OC)cc2OC)cc1 (stereo unspecified) | 97.6% (inactive) |
| CC(Oc1ccccc1F)C(=O)Nc1ccc2ccccc2c1 (stereo unspecified) | 88.9% (inactive) |
| COc1cc(OC)cc(C(=O)NCCNc2nc3cc(C)cc(C)c3cc2C#N)c1 | 81.1% (inactive) |
| Cc1cc(C)c2c(c1)c(C)cc1nnc(SCC(=O)NCc3ccco3)n12 | 92.6% (inactive) |
| O=C1c2cccnc2C(Nc2ccccc2)N1Cc1ccco1 (stereo unspecified) | 130% (inactive) |
| CS(=O)(=O)N1CCC(Oc2ccccc2C(=O)N2CCN(CC3CC3)CC2)CC1 | 83% (inactive) |
| COc1cc(NC2c3ccccc3C(=O)N2Cc2ccc3c(c2)OCO3)cc(OC)c1OC (stereo unspecified) | 101% (inactive) |
| COc1ccc(NC2c3ccccc3C(=O)N2Cc2ccccc2Cl)cc1OC (stereo unspecified) | 72.8% (inactive) |
| CCN(CC)S(=O)(=O)c1cc(C(=O)c2nccn2C)ccc1Cl | 73% (inactive) |
| Cc1ccc(C2C3CSCC=C3C(C#N)=C(N)C2(C#N)C#N)cc1 (stereo unspecified) | 73% (inactive) |
| O=C(CSc1ccc2ccccc2c1)NC1CCCc2ccccc21 (stereo unspecified) | 104% (inactive) |
| CCC1CCc2c(sc(NC(C)=O)c2C#N)C1 (stereo unspecified) | 72.8% (inactive) |
| COCCNC(=S)N1CCc2cc(OC)c(OC)cc2C1COc1cc(C)cc(C)c1 (stereo unspecified) | 89.2% (inactive) |
| Cc1c(-c2ccccc2)c(=O)oc2ccc(O)cc12 | 102% (inactive) |
| O=C(CCn1c(=O)c2sccc2n(Cc2cc(=O)n3ccccc3n2)c1=O)NCc1ccco1 | 90.2% (inactive) |
| O=C(CCCn1c(=O)c2sccc2n(Cc2cc(=O)n3ccccc3n2)c1=O)NCc1ccco1 | 105% (inactive) |
